Laboratory results: PubChem BioAssay (NCI)
Compounds without any hit were thinned out: in the full panel of roughly 79,000, 15% have a hit. Values without a mark were called inactive. Activity calls are given as the source filed them. No stated cut-off is given here; in the data, active means growth inhibition above about 70%; inactive means the rest.

What was measured:
[1] = NCI Yeast Anticancer Drug Screen. Data for the rad50 strain (AID 155);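 further: 0% = growth of vehicle-only cultures of the same strain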; details: S. cerevisiae rad50 strain growth inhibition, active compounds read high
How it was run: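 Growth of the mutant yeast was measured after compound exposure and referenced to vehicle-treated cultures.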

[2] = NCI Yeast Anticancer Drug Screen. Data for the mec2-1 strain (AID 157); details: S. cerevisiae mec2-1 strain, active compounds read high
How it was run: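 Strain: mec2-1 (DNA repair/cell cycle alteration). Compound exposure, then growth measured; inhibition expressed relative to vehicle.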

[3] = NCI Yeast Anticancer Drug Screen. Data for the sgs1 mgt1 strain (AID 161);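 further: 0% = growth of cultures given vehicle only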; details: S. cerevisiae sgs1 mgt1 strain, active compounds read high
How it was run: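 Genetically altered yeast, compound exposure, growth inhibition relative to vehicle.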

[4] = NCI Yeast Anticancer Drug Screen. Data for the cln2 rad14 strain (AID 165);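 further: 0% = growth equal to vehicle treated cultures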; details: S. cerevisiae cln2 rad14 strain, active compounds read high
How it was run: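 Compounds are applied to the cln2 rad14 yeast strain, and growth is then compared with that of vehicle-treated cultures to give inhibition.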

[5] = NCI Yeast Anticancer Drug Screen. Data for the bub3 strain (AID 167); details: S. cerevisiae bub3 mutant strain, active compounds read high
How it was run: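 Whole-cell yeast assay. The mutant strain was incubated with compounds, and growth inhibition was determined by comparison with vehicle-treated cells.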

[6] = NCI Yeast Anticancer Drug Screen. Data for the mlh1 rad18 strain (AID 175); details: S. cerevisiae mlh1 rad18 strain growth inhibition, active compounds read high
How it was run: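 Read-out is yeast growth inhibition, calculated against vehicle-only controls. The compound was applied to a strain engineered with DNA damage repair alterations.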

[7] = at 5.0 µM (retest, dose inferred, filed as 0.5)
[8] = at 50.0 µM (retest, dose inferred, filed as 5.0)

Structure (SMILES)	growth inhibition [1, 7]	growth inhibition [1, 8]	growth inhibition ([1]; at 50.0 µM)	growth inhibition [2, 7]	growth inhibition [2, 8]	growth inhibition ([2]; at 50.0 µM)	growth inhibition [3, 7]	growth inhibition [3, 8]	growth inhibition ([3]; at 50.0 µM)	growth inhibition [4, 7]	growth inhibition [4, 8]	growth inhibition ([4]; at 50.0 µM)	growth inhibition [5, 7]	growth inhibition [5, 8]	growth inhibition ([5]; at 50.0 µM)	growth inhibition [6, 7]	growth inhibition [6, 8]	growth inhibition ([6]; at 50.0 µM)
Cc1ccc(CN2CC(=O)N3Cc4ccccc4CN3C(=O)C2)cc1	-1%	-3%	-3.95%	-6%	-15%	6.6%	4%	4%	10.4%	0%	-3%	-8.8%	5%	30%	83.4% (active)	-5%	-2%	-20.2%
Cc1ccc(S(=O)(=O)Oc2c([N+](=O)[O-])cc(C)cc2[N+](=O)[O-])cc1	29%	54%	96.6% (active)	10%	29%	97.6% (active)	14%	21%	98.2% (active)	-1%	17%	82.7% (active)	5%	34%	94% (active)	17%	59%	95.1% (active)
NC1=NC2=C(CCCC2)C(c2cccs2)S1 (centres undefined)	57%	82% (active)	65.8%	39%	78% (active)	32.4%	76% (active)	87% (active)	75.7% (active)	45%	49%	37%	38%	74% (active)	61.7%	61%	92% (active)	60.6%
O=C(/C=C/c1ccccc1)NOC(=O)/C=C/c1ccccc1	42%	93% (active)	97.5% (active)	34%	95% (active)	99.2% (active)	66%	94% (active)	98.9% (active)	25%	91% (active)	98.5% (active)	34%	92% (active)	99% (active)	42%	93% (active)	98.5% (active)
CN1C(=O)c2cccc3c([N+](=O)[O-])ccc(c23)C1=O	-2%	55%	79.3% (active)	-30%	65%	17%	3%	68%	73.2% (active)	10%	84% (active)	56.1%	-9%	80% (active)	10.2%	15%	75% (active)	27.6%
O=C(NC1CCN(Cc2ccccc2)CC1)c1cccc(I)c1	49%	68%	51.7%	39%	64%	58%	57%	73% (active)	81% (active)	84% (active)	88% (active)	82.2% (active)	62%	65%	70% (active)	73% (active)	59%	67.5%
CCN(CC)c1c(C(=O)/C=C/c2ccc(OC)cc2)c(-c2ccccc2)nn(C)c1=O	17%	17%	78.1% (active)	8%	8%	72.5% (active)	5%	5%	69%	9%	9%	77% (active)	-4%	-4%	71.3% (active)	8%	8%	70.2% (active)
O=C1/C(=C\c2ccccc2)C(NC2CCCCC2)c2ccccc21 (centres undefined)	73% (active)	99% (active)	99.6% (active)	43%	99% (active)	99.7% (active)	65%	98% (active)	99.7% (active)	37%	100% (active)	99.5% (active)	75% (active)	99% (active)	99.5% (active)	74% (active)	99% (active)	99.5% (active)
O=C(COc1ccc(Cl)c(Cl)c1)Nc1ccc[n+](Cc2ccc(Cl)c(Cl)c2)c1	-15%	99% (active)	99.6% (active)	1%	100% (active)	99.5% (active)	13%	99% (active)	99.5% (active)	2%	99% (active)	99.2% (active)	2%	99% (active)	99.3% (active)	39%	99% (active)	98.8% (active)
CCC(Sc1ccccc1[N+](=O)[O-])[N+](=O)[O-] (centres undefined)	1%	0%	88.7% (active)	0%	-4%	90.8% (active)	3%	-1%	49.1%	-2%	-6%	43.7%	0%	-11%	97.1% (active)	-1%	1%	55.1%
C=CCOc1c(CCC)cc(CN)cc1CCC	-2%	2%	4.45%	-2%	-6%	-8.2%	5%	23%	24.6%	1%	-7%	58.5%	-3%	7%	2.55%	-1%	11%	49.8%
Cc1noc(NS(=O)(=O)c2ccc(NC(=S)/N=C/c3c(O)[nH]c(=O)[nH]c3=O)cc2)c1C	-1%	-5%	16.1%	-18%	-11%	9.75%	-8%	-5%	16.5%	-24%	-19%	44.8%	4%	10%	6.05%	7%	-2%	15.8%
CN(C)/C(N)=N\c1nc2ccc(Cl)cc2s1	-13%	15%	10.9%	-4%	-17%	11.4%	-17%	4%	8.3%	-20%	-10%	15.9%	-1%	12%	-11.1%	-3%	48%	9.05%
